High-throughput results (PubChem BioAssay)
KB-V1 MDR tox – KB-V1 MDR subline cytotoxicity; KB-V1 MDR cells viability, CellTiter-Glo, 72 h; Potency, µM (top dose mostly 46.1 µM), usual class: cytotoxic; 400,000 compounds, 3.4% hits; AID 1347076; also: potency is read from the fitted curve at half-maximal effect; % is scaled to controls: 0 for no effect and ±100 for the full control effect; nearly all actives have a fitted effect of over 60% in size
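In this primary screen, KB-V1 cells overexpressing P-gp are incubated with library compounds (lowest to highest concentration) for 72 h at 37 degrees C before a luminescent ATP viability read.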
MCF10A rereplic – induces DNA re-replication in MCF 10a normal breast cells; Potency, µM (series often up to 46.1 µM), inactives show at the highest dose activity, positive = re-replication, most hits filed as activators; AID 624296; 350,000 compounds, 2.9% hits; MCF 10A DNA re-replication, Hoechst nuclear intensity, 48 h; also: potency is read from the fitted curve at half-maximal effect; % of control where 0% means no effect; nearly all actives have a fitted effect of over 50% in size
SW480 rerep – induces DNA re-replication in SW480 colon adenocarcinoma cells. Potency, µM (highest dose often 46.1 µM), without a hit: top-dose re-replication activation, usual class: activators. SW480 DNA re-replication, Hoechst DNA content imaging, 48 h. 340,000 compounds, 1.8% hits; also: potency is read from the fitted curve at half-maximal effect; % of control where 0% means no effect; nearly all actives have a fitted effect of over 55% in size
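Image-based read-out: total Hoechst fluorescence of nuclei (405 nm excitation, 500-530 nm emission), with hits raising the fraction of high-intensity nuclei. SW480 colon cells incubated 48 hr with compounds at 37 C.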
Giardia kill – kills Giardia lamblia; 340,000 compounds, 0.15% hits; Giardia lamblia trophozoite viability; activity change, % at 7.66 µM, hits read low; in the data active = activity change below about -80%; inconclusive = between about -30% and that limit;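 also: parasites exposed to compound for two days anaerobically before the ATP read; % is scaled to controls: 0 for no effect and ±100 for the full control effect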
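Each well holds 100 Giardia trophozoites and compound. After two days (48 hrs) at 37 deg C in anaerobic conditions, ATP is quantified by luminescence.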
KB-3-1 tox – KB-3-1 parental cell cytotoxicity. Potency, µM (highest dose often 46.1 µM), actives largely listed as cytotoxic. 400,000 compounds, 1.4% hits. KB-3-1 viability, CellTiter-Glo ATP luminescence, 72 h; also: potency is read from the fitted curve at half-maximal effect; % is scaled to controls: 0 for no effect and ±100 for the full control effect; nearly all actives have a fitted effect of over 60% in size
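Viability of parental KB-3-1 cells, measured by CellTiter-Glo luminescence, followed a 72 h incubation at 37 °C with pinned compounds in phenol-red-free DMEM containing 10% FBS.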
S-ASM inh – human S-ASM enzyme inhibition; P17405; placental ASM, HMU-PC fluorogenic substrate, 60 min; Potency, µM (series often up to 57.5 µM), for inactives: top-dose activity change, negative = inhibition, usual class: inhibitors; 340,000 compounds, 0.006% hits; also: potency is read from the fitted curve at half-maximal effect
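Fluorescence read-out (Ex 386 nm, Em 447 nm) after stopping the reaction at pH 10. Enzyme: ASM from human placenta; substrate HMU-PC0, 9 uM final; 60 min, 37 °C. Compound preincubation 10 min, ambient temperature.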
The depositor's hits bear a star; i = inactive; ? = inconclusive; · = not tested or not shown; [ ] = remark or other dose. In the library only some 6.9% were active in any assay of this set; here they are far more common. Unless noted, calls follow the shape of the dose curve; as a rule, active = well fitted curve in the direction sought with a large enough effect; inconclusive = small, poorly fitted or top-dose-only effect, or another doubt; inactive = no such curve, though single readings can be large; an effect the other way counts as inactive or inconclusive.

SMILES	KB-V1 MDR tox	MCF10A rereplic	SW480 rerep	Giardia kill	KB-3-1 tox	S-ASM inh
FC(F)C(F)(F)Oc1cccc(Nc2nccn3c(-c4cccc5cccnc45)cnc23)c1	i	·	·	·	?	·
Cc1nnc(N2CCC(C(=O)NCc3ccc(F)cc3)CC2)c2nn(-c3ccc(Cl)cc3)c(C)c12	i	·	·	·	i	·
CCn1c(SCC(=O)c2[nH]c(C)c(C(C)=O)c2C)nnc1-c1cccs1	2.6µM*	1%	-1%	-4	?	-1%
COc1cc(OC)cc(C(=O)NCc2ccc3[nH]c(C)cc3c2)c1	i	0.65µM*	4%	12	i	-2%
CN(C)c1ccc(Nc2nc(N)c3ccccc3n2)cc1	?	-22%	-4%	?	?	-1%
O=C1C(=O)c2c(ccc3ccccc23)-c2ccccc21	4.1µM*	1.8µM*	9.2µM*	0	4.1µM*	13%
CCOc1ccccc1NC(=O)CSc1nc2c(oc3ccccc32)c(=O)n1C(C)C	i	·	·	·	i	·
O=C(NCC(c1cccs1)N1CCOCC1)c1ccc(Br)o1 (configuration not stated)	?	?	8.2µM*	4	?	1%
COCCNS(=O)(=O)c1ccc(OCC(=O)OC)c(Cl)c1	i	0%	-15%	3	i	4%
CCCCSc1ccc2nc(-c3ccc(C#N)cc3)cn2c1	i	?	-8%	-16	i	-1%
CC(=O)N1CCc2c(sc3c2c(=O)n(-c2ccc(C)cc2)c(=O)n3CC(=O)Nc2ccccc2)C1	i	·	·	·	i	·
Cc1ccc(N2C(=O)c3cccc4c(N)ccc(c34)C2=O)c2cccnc12	0.58µM*	?	?	32	?	-2%
CCN(CC)P(=O)(Nc1ccc(C)cc1Br)c1ccc(N(C)C)cc1NC(=O)c1ccco1 (configuration not stated)	18µM*	?	?	13	?	?
Cn1c(=S)[nH]c2cc(C(=O)N3CCN(C(=O)c4ccccc4)CC3)ccc2c1=O	·	·	·	11	·	·
Cc1ccc2ccc3cc(C(=O)Nc4ccc(C)c(F)c4)nc3c2[nH]1	?	·	·	·	i	·
CCOCCCNC(=O)c1ccc2c(c1)OCO2	i	4%	-9%	-1	i	2%
O=C(NCc1cccs1)c1cc(-c2ccccc2)nc2ccccc12	?	?	2%	14	i	-10%
CN(CC(=O)Nc1cccc(F)c1)C(=O)c1cccc2ccccc12	18µM*	12%	-3%	1	i	0%
COc1ccc(COc2cc(-c3cccc(OC)c3)nc3ccc(NC(=O)c4ccc(C)cc4)cc23)cc1	i	5.8µM*	21µM*	-9	9.2µM*	-3%
COC(=O)C(Cc1ccccc1)NC(=O)C(CC(C)C)NC(=O)OC(C)(C)C (configuration not stated)	i	-5%	-1%	-6	i	2%
Cc1cc(C)c(/C=C(\C#N)S(=O)(=O)c2ccccc2)[nH]1	?	18µM*	0%	7	i	-3%
C/C(=N\Nc1ccc([N+](=O)[O-])cc1)c1ccc(O)cc1	i	15µM*	23µM*	-2	i	?
O=C(c1ccc2c(c1)N(Cc1ccccc1)C(=O)CS2)N1CCOCC1	15µM*	12%	-1%	24	i	-3%
CCOc1ccc(NC(=S)Nc2cc(-c3ccccc3)[nH]n2)cc1	15µM*	-5%	4%	-1	i	-13%
